Results as given in PubChem BioAssay (Tox21).
Values joined by “and” are separate entries in the source; they are usually repeats but may differ in a detail not shown here. Identical values can stand only once. Inconclusive results are not listed. Entries that show only a call come without a potency. The source holds several records for some structures; these can differ, active in one and inactive in another. Active and inactive are the calls of the source. Unless noted, calls follow the shape of the dose curve; as a rule, active = well fitted curve in the direction sought with a large enough effect in the repeat runs; inconclusive = weak or mixed curves; inactive = no such curve, though single readings can be large; an effect the other way counts as inactive or inconclusive.

Assays:
[1] = molecular target: Aryl hydrocarbon receptor (Homo sapiens) (UniProt P35869); assay: qHTS assay to identify small molecule that activate the aryl hydrocarbon receptor (AhR) signaling pathway (AID 743085); also: nearly all actives have a fitted effect of over 15% in size; also: potency is read from the fitted curve at half-maximal effect;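 as to activation: HG2L7.5c1 human HepG2 liver cells with stably integrated DRE-driven firefly reporter; series mostly up to about 70 µM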
Sequence of Aryl hydrocarbon receptor (Homo sapiens) (P35869 whole entry, looked up): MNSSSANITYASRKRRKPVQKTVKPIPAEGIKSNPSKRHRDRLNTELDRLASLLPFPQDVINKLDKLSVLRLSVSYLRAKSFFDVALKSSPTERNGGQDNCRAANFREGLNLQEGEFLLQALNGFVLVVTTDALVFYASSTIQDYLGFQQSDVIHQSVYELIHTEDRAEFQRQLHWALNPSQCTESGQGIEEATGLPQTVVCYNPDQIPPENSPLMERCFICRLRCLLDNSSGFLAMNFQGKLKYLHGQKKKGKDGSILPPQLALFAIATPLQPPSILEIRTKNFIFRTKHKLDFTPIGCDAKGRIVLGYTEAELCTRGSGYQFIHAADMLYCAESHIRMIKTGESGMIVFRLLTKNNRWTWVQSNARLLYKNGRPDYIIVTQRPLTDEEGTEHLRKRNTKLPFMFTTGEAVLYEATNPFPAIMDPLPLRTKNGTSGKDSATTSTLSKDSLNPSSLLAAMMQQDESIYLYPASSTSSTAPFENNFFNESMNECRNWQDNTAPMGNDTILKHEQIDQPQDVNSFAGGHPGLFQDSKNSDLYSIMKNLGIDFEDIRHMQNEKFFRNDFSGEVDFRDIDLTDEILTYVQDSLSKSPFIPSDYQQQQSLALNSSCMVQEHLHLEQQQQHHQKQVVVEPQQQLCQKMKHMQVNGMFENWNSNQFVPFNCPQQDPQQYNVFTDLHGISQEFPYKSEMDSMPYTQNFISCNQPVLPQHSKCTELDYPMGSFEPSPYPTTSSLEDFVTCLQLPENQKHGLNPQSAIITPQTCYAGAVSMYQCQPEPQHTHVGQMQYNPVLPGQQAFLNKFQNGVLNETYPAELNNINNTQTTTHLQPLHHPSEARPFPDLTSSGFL
Procedure, shortened: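 Luminescence (ONE-Glo) from a dioxin-responsive-element luciferase reporter in HG2L7.5c1 HepG2 cells after 24 hr compound exposure at 37C; viability measured by CellTiter-Fluor fluorescence beforehand.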

[2] = qHTS assay to identify small molecule that activate the aryl hydrocarbon receptor (AhR) signaling pathway - cell viability counter screen (AID 743086); also: nearly all actives have a fitted effect of over 45% in size; also: potency is read from the fitted curve at half-maximal effect
Procedure, shortened: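 HepG2-AhR-luc (HG2L7.5c1) cells, 4000/well, treated 24 h at 37 C with compound; viability measured as CellTiter-Fluor fluorescence after 30 min in the same wells as the luciferase read.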

[3] = qHTS assay to identify small molecule antagonists of the peroxisome proliferator-activated receptor gamma (PPARg) signaling pathway - cell viability counter screen (AID 743194); also: nearly all actives have a fitted effect of over 55% in size; also: potency is read from the fitted curve at half-maximal effect
Procedure, shortened: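 Cytotoxicity counter screen in PPARg-bla HEK293H cells, same wells as reporter assay. Compounds plus 50 nM rosiglitazone (final) for 17 h at 37 C, then viability read by CellTiter-Glo luminescence.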

[4] = qHTS assay for small molecule agonists of the antioxidant response element (ARE) signaling pathway - cell viability counter screen (AID 743203; calls by dose curve; also: nearly all actives have a fitted effect of over 55% in size; also: potency is read from the fitted curve at half-maximal effect)
Procedure, shortened: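 ARE-bla HepG2 cells were plated, rested 5 h at 37C/5% CO2, then exposed to compounds in DMSO for 16 h. Viability was read as CellTiter-Glo luminescence after 30 min at room temperature, in the same wells as the ARE screen.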

[5] = qHTS assay for small molecule activators of the heat shock response signaling pathway - cell viability counter screen (AID 743209); also: nearly all actives have a fitted effect of over 50% in size; also: potency is read from the fitted curve at half-maximal effect
Procedure, shortened: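 HSE-bla HeLa cells plated overnight, then exposed to Tox21 compounds (23 nL in DMSO) for 5 h at 37 C. After the bla reporter read, CellTiter-Glo was added in the same wells and luminescence read after 30 min at room temperature.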

[6] = qHTS assay to identify small molecule agonists of the peroxisome proliferator-activated receptor delta (PPARd) signaling pathway - cell viability counter screen (AID 743211); also: nearly all actives have a fitted effect of over 55% in size; also: potency is read from the fitted curve at half-maximal effect
Procedure, shortened: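 Viability was measured as CellTiter-Glo luminescence (30 min, room temperature) in the same wells as the beta-lactamase readout. GeneBLAzer PPARd UAS-bla HEK293H cells received compound after 5 h plating and were incubated 17 h at 37 C.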

[7] = qHTS assay to identify small molecule antagonists of the peroxisome proliferator-activated receptor delta (PPARd) signaling pathway - cell viability counter screen (AID 743213); also: nearly all actives have a fitted effect of over 50% in size; also: potency is read from the fitted curve at half-maximal effect
Procedure, shortened: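 Luminescence from CellTiter-Glo, added after the bla read and incubated 30 min at room temperature, gives viability of HEK293H PPARd-bla cells exposed to compounds for 17 h at 37 C with 300 nM L165041.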

[8] = molecular target: Peroxisome proliferator-activated receptor delta (Homo sapiens) (UniProt Q03181); assay: qHTS assay to identify small molecule antagonists of the peroxisome proliferator-activated receptor delta (PPARd) signaling pathway (AID 743215; active = well fitted inhibition curve with a large enough effect in the signal ratio in the repeat runs, not every such curve was filed as active; the % refers to the signal ratio;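 also: cells stimulated with agonist L165041 at 300 nM final during compound exposure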; also: potency is read from the fitted curve at half-maximal effect)
Sequence of Peroxisome proliferator-activated receptor delta (Homo sapiens) (Q03181 whole entry, looked up): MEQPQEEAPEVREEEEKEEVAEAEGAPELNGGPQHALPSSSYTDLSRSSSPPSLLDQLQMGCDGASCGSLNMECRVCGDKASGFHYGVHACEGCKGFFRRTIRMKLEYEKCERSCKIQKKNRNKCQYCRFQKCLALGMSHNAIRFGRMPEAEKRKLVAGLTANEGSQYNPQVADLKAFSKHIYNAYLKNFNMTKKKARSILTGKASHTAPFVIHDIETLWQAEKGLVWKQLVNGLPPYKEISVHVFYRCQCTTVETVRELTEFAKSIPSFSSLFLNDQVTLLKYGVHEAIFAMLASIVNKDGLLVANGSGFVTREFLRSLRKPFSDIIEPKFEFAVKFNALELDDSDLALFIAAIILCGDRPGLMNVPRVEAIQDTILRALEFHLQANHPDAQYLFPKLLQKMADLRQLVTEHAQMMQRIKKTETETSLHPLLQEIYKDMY
Procedure, shortened: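 PPARd-bla HEK293H cells (UAS-bla reporter) preincubated 5 h, then given compound plus 300 nM final L165041 agonist for 17 h at 37 C. Beta-lactamase activity read by LiveBLAzer B/G FRET substrate fluorescence after 2 h at room temperature.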

[9] = molecular target: Bile acid receptor (Homo sapiens) (UniProt Q96RI1); assay: qHTS assay to identify small molecule antagonists of the farnesoid-X-receptor (FXR) signaling pathway (AID 743217; active = well fitted inhibition curve with a large enough effect in the signal ratio in the repeat runs, not every such curve was filed as active; the % refers to the signal ratio; also: potency is read from the fitted curve at half-maximal effect)
Sequence of Bile acid receptor (Homo sapiens) (Q96RI1 whole entry, looked up): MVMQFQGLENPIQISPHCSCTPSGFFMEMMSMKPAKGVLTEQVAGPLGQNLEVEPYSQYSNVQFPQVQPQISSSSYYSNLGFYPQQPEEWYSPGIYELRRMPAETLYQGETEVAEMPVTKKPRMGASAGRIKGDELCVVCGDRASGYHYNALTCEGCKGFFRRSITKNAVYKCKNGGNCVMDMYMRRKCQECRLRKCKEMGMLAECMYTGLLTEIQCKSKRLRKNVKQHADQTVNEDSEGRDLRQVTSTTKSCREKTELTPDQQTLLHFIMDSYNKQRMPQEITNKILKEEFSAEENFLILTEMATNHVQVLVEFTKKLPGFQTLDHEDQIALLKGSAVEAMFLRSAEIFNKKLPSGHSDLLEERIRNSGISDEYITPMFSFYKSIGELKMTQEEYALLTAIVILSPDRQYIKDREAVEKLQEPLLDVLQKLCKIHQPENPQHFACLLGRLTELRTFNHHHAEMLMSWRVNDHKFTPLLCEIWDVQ
Procedure, shortened: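 FXR-UAS-bla HEK 293T cells (beta-lactamase reporter) given compound plus chenodeoxycholic acid (50 uM final), 16 h at 37C. LiveBLAzer B/G FRET substrate added for 2 h at room temperature; fluorescence read.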

[10] = qHTS assay to identify small molecule agonists of the farnesoid-X-receptor (FXR) signaling pathway - cell viability counter screen (AID 743218); also: nearly all actives have a fitted effect of over 45% in size; also: potency is read from the fitted curve at half-maximal effect
Procedure, shortened: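 FXR-UAS-bla HEK 293T cells exposed to compounds for 16 h at 37C. Cytotoxicity read in the same wells by CellTiter-Glo luminescence after 30 min at room temperature, following the beta-lactamase FRET read.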

[11] = qHTS assay to identify small molecule antagonists of the farnesoid-X-receptor (FXR) signaling pathway - cell viability counter screen (AID 743221; active = well fitted cell-killing curve with a large enough effect in the repeat runs, not every such curve was filed as active; also: nearly all actives have a fitted effect of over 50% in size; also: potency is read from the fitted curve at half-maximal effect)
Procedure, shortened: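 Cytotoxicity counter screen run in the FXR-bla reporter wells: HEK 293T cells exposed to compound with 50 uM (final) chenodeoxycholic acid for 16 h, 37 C, then viability measured by CellTiter-Glo luminescence after 30 min, room temperature.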

[12] = qHTS assay to identify small molecule agonists of the vitamin D receptor (VDR) signaling pathway - cell viability counter screen (AID 743224); also: nearly all actives have a fitted effect of over 50% in size; also: potency is read from the fitted curve at half-maximal effect
Procedure, shortened: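 VDR-bla cells, 4 h after plating, exposed to compounds for 16 h at 37C; viability then read in the same wells as CellTiter-Glo luminescence after 30 min at room temperature, following the bla FRET read.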

[13] = molecular target: Peroxisome proliferator-activated receptor delta (Homo sapiens) (UniProt Q03181); assay: qHTS assay to identify small molecule agonists of the peroxisome proliferator-activated receptor delta (PPARd) signaling pathway (AID 743212; calls by dose curve; also: potency is read from the fitted curve at half-maximal effect)
Procedure, shortened: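 Quantitative high-throughput agonist screen in a HEK293H beta-lactamase reporter line under UAS control. Compounds in DMSO, at 37 C. Fluorescence read after 2 h with FRET substrate at room temperature.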

[14] = molecular target: Bile acid receptor (Homo sapiens) (UniProt Q96RI1); assay: qHTS assay to identify small molecule agonists of the farnesoid-X-receptor (FXR) signaling pathway (AID 743220; active = well fitted activation curve with a large enough effect in the signal ratio in the repeat runs, not every such curve was filed as active; the % refers to the signal ratio)
Procedure, shortened: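 Beta-lactamase reporter under UAS control in GeneBLAzer FXR HEK 293T cells (5000/well) measured with LiveBLAzer FRET substrate after 2 h at room temperature. Compound exposure lasted 16 h at 37C.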

[15] = molecular target: Vitamin D3 receptor (Homo sapiens) (UniProt P11473); assay: qHTS assay to identify small molecule antagonists of the vitamin D receptor (VDR) signaling pathway (AID 743223; active = well fitted inhibition curve with a large enough effect in the signal ratio in the repeat runs, not every such curve was filed as active; the % refers to the signal ratio)
Sequence of Vitamin D3 receptor (Homo sapiens) (P11473 whole entry, looked up): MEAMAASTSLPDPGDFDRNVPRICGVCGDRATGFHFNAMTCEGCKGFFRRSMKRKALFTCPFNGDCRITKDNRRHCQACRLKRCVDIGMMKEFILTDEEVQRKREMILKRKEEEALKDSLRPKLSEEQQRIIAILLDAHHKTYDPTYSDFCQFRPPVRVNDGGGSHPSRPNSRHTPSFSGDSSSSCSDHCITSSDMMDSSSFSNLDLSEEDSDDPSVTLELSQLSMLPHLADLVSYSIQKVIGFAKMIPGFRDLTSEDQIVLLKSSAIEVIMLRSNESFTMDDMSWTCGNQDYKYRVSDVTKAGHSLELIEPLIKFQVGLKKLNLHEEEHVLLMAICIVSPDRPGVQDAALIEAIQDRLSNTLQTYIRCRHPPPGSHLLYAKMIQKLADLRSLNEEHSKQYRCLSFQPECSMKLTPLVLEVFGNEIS
Procedure, shortened: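 Antagonist mode: compound added to VDR-bla cells alongside agonist 1alpha,25-dihydroxyvitamin D3 (3 nM final), incubation 16 h at 37C. Read-out is LiveBLAzer FRET fluorescence, 2 h at room temperature.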

[16] = qHTS assay for small molecule activators of the heat shock response signaling pathway (AID 743210; active = well fitted activation curve with a large enough effect in the signal ratio in the repeat runs, with a control signal flat, not every such curve was filed as active; the % refers to the signal ratio; also: potency is read from the fitted curve at half-maximal effect;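 as to activation: HeLa cells with beta-lactamase reporter driven by heat shock elements; series mostly up to about 63 µM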)
Procedure, shortened: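 Quantitative high-throughput format using an engineered HeLa line in which heat shock response elements drive beta-lactamase; after 5 h with compound, cells received a B/G FRET substrate and fluorescence was read.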

[17] = molecular target: Vitamin D3 receptor (Homo sapiens) (UniProt P11473); assay: qHTS assay to identify small molecule agonists of the vitamin D receptor (VDR) signaling pathway (AID 743222; calls by dose curve; also: potency is read from the fitted curve at half-maximal effect)
Procedure, shortened: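 VDR-bla cells plated 4 h at 37 C, then exposed to compounds for 16 h at 37 C. Beta-lactamase reporter activity measured by fluorescence after 2 h room-temperature loading with LiveBLAzer B/G FRET substrate.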

Row | SMILES | Potency [1] | Potency [2] | Potency [3] | Potency [4] | Potency [5] | Potency [6] | Potency [7] | Potency [8] | Potency [9] | Potency [10] | Potency [11] | Potency [12] | Potency [13] | Potency [14] | Potency [15] | Potency [16] | Potency [17]
1 | Cc1cc(O)c2ccccc2c1O | 9.44 µM (active) | inactive | 10.6 µM (active) | 13.3 µM (active) | 9.44 µM (active) | 10.6 µM (active) | 10.6 µM (active) | 10.6 µM (active) | 16.8 µM (active) | 13.3 µM (active) | 23.7 µM (active) | 7.5 µM (active) |  |  |  |  | 
2 | Cc1nc(-c2ccc3c(c2)CCN(CCC2CCC(NC(=O)/C=C/c4ccc(F)cc4)CC2)CC3)no1 (configuration not stated) | inactive | inactive | inactive | inactive | inactive | inactive | inactive |  | inactive | inactive | inactive |  | 21.9 µM (active) |  |  |  | 
3 | Clc1ccc2cc3ccccc3cc2c1 | inactive | inactive | inactive | inactive | inactive | inactive | inactive | inactive | inactive |  | inactive | inactive |  | inactive | inactive |  | 
4 | NC(=O)N1C(=O)C(C(=O)c2cc(Cl)cs2)c2cc(F)c(Cl)cc21 (configuration not stated) | 24.3 µM (active) | 12.2 µM (active) | 13.8 µM (active) | 8.63 µM (active) | inactive | 17.4 µM (active) | 15.5 µM (active) | 13.8 µM (active) |  | 3.89 µM (active) | 24.5 µM (active) | 21.9 µM (active) |  |  |  |  | 
5 | C/C=C1/C(=O)C[C@H]2[C@@H]3CCC4=CC(=O)CC[C@]4(C)[C@H]3CC[C@]12C | inactive | inactive | inactive | inactive | inactive |  |  |  |  | inactive | inactive | inactive |  |  |  | 28.5 µM (active) | 
6 | CCCCc1oc2ccc(NS(C)(=O)=O)cc2c1C(=O)c1ccc(OCCCN(CCCC)CCCC)cc1 | inactive | 26.6 µM (active) | 29.8 µM (active) | 26.6 µM (active) | 29.8 µM (active) | 16.8 µM (active) |  |  |  | 26.6 µM (active) |  | 26.6 µM (active) |  |  |  |  | 
7 | O=C(O)c1ccc(Cl)c(Cl)c1 | inactive | inactive |  | inactive | inactive | inactive | inactive | inactive |  | inactive | inactive | inactive | inactive | inactive | inactive | inactive | inactive
8 | CCOc1ccc2nc3cc(N)ccc3c(N)c2c1 | 11.9 µM (active) | inactive | inactive |  |  |  |  | inactive |  | inactive |  | inactive |  |  |  |  | 
9 | O=C(OCC(COC(=O)c1ccccc1)(COC(=O)c1ccccc1)COC(=O)c1ccccc1)c1ccccc1 | inactive | inactive | inactive | inactive |  |  |  | inactive |  | inactive | inactive | inactive |  |  |  |  | inactive
10 | CC(=O)N1CCN(c2ccc(OC[C@H]3CO[C@](Cn4ccnc4)(c4ccc(Cl)cc4Cl)O3)cc2)CC1 | 6.68 µM (active) | inactive and 27.3 µM (active) | 43.6 µM (active) | 61.1 µM (active) |  | 34.7 µM (active) | 27.5 µM (active) |  | 43.6 µM (active) | 49 µM (active) | 54.9 µM (active) | 21.9 µM (active) |  |  |  |  | 
11 | CCCCCCCCCCCC[N+](C)(C)CCCCCCCCCCCC | inactive | 48.6 µM (active) | 27.5 µM (active) | 24.3 µM (active) |  |  | 13.8 µM (active) |  | 49 µM (active) | 27.5 µM (active) |  | 19.5 µM (active) |  |  |  |  | 
12 | O=C1CCCc2c1cc1ccc3cccc4ccc2c1c34 | 69.4 µM (active) | inactive | inactive | inactive |  |  | inactive |  |  |  | inactive | inactive | 49.6 µM (active) |  | inactive |  | 19.7 µM (active)
